{"source": "paper PMC7862700", "about": "“An all-to-all approach to the identification of sequence-specific readers for epigenetic DNA modifications on cytosine”", "assay_in_all_cases": "DAPPL (digital affinity profiling via proximity ligation, sequencing); 10 mM Tris-HCl pH 7.5, 50 mM NaCl, 1 mM DTT, 4% glycerol, room temperature, 30 min; GST-TFs on glutathione beads, 16-mer random dsDNA library, 0.1% formaldehyde crosslink after washing; high values mean tight binding", "key": {"[1]": {"target": "T1, FEV (Homo sapiens, UniProt Q99581 1-238)", "T1 sequence": "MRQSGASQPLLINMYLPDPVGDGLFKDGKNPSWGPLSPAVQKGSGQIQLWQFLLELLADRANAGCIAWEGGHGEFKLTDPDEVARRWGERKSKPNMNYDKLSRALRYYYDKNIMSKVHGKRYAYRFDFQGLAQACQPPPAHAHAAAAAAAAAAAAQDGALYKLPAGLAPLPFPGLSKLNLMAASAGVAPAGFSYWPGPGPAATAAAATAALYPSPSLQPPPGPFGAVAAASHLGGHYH", "settings": "protein: recombinant; tags: N-terminal GST; dsDNA, one strand shown", "summary_of_the_method": "(§1)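 Yeast served to express human transcription factors as GST fusions, which were then captured on glutathione beads and labelled with DNA barcodes. Pooled with a tag-only sample, they were incubated with 200 nmole of a 16-mer random double-stranded DNA library for 30 min at room temperature in Tris/NaCl/DTT/glycerol buffer, washed, crosslinked with 0.1% formaldehyde, ligated by proximity, amplified by PCR and sequenced. Dividing each hexamer's read frequency for a factor by its frequency for the tag-only sample gives the binding signal.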"}, "[2]": {"target": "ETV5 (Homo sapiens, UniProt P41161 1-510)", "sequence (P41161 whole entry)": "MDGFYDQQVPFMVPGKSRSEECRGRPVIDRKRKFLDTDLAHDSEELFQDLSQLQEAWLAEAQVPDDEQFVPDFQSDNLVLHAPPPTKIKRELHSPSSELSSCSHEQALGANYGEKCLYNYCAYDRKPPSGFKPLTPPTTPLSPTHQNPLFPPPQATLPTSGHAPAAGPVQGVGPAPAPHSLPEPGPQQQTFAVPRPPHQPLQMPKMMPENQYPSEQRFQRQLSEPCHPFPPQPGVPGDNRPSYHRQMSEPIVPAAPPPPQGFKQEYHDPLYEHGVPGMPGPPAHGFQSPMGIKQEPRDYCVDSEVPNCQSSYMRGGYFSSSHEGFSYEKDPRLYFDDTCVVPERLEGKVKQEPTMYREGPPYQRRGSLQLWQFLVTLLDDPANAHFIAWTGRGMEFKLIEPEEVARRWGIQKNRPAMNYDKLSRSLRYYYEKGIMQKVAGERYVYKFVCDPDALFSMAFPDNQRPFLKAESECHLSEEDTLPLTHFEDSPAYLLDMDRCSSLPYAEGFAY", "settings": "protein: recombinant; tags: N-terminal GST; dsDNA, one strand shown", "summary_of_the_method": "as §1"}, "[3]": {"target": "HSF1 (Homo sapiens, UniProt Q00613 1-529)", "sequence (Q00613 whole entry)": "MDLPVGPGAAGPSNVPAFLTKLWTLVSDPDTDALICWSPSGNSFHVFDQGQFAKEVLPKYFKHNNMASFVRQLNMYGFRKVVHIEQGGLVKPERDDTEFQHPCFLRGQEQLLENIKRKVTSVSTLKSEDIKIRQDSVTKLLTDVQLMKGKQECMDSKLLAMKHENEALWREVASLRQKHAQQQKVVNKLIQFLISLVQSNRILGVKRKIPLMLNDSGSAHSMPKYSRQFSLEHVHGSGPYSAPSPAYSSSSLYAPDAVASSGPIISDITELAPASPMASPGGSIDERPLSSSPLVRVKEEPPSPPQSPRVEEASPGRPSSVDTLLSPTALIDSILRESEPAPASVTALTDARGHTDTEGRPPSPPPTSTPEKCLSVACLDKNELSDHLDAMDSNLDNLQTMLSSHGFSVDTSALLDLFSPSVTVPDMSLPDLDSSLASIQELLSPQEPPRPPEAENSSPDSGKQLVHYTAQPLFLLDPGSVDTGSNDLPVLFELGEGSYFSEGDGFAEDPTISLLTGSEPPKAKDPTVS", "settings": "protein: recombinant; tags: N-terminal GST; chain copies: 3; dsDNA, one strand shown", "summary_of_the_method": "as §1"}, "[4]": {"target": "T2, SPIC (Homo sapiens, UniProt Q8N5J4 1-248)", "T2 sequence": "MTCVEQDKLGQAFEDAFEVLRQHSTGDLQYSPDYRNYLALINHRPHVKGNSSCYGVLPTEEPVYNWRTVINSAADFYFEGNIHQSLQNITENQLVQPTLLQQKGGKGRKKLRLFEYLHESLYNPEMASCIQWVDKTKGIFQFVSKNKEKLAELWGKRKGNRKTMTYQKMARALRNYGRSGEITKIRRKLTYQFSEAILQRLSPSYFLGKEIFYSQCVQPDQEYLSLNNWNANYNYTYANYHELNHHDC", "settings": "protein: recombinant; tags: N-terminal GST; dsDNA, one strand shown", "summary_of_the_method": "as §1"}, "[5]": {"target": "ELF4 (Homo sapiens, UniProt Q99607 1-663)", "sequence (Q99607 whole entry)": "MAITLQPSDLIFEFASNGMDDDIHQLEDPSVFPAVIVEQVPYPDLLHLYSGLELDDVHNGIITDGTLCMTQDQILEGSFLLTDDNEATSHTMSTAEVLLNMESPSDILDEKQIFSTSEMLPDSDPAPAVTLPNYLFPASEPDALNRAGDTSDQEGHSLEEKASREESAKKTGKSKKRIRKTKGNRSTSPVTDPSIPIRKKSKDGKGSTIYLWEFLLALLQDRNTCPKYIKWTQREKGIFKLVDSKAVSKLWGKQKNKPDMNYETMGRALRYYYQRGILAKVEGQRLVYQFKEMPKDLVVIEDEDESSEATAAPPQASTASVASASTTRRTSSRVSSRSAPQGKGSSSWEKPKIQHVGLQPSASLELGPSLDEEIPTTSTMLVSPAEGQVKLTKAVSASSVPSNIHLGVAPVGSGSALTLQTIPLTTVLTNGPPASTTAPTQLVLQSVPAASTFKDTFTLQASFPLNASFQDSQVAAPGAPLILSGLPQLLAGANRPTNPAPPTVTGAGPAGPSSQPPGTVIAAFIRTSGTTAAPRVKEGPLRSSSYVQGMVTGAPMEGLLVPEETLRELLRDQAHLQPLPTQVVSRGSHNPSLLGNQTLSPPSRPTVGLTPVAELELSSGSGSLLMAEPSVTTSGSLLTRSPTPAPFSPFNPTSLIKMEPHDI", "settings": "protein: recombinant; tags: N-terminal GST; dsDNA, one strand shown", "summary_of_the_method": "as §1"}, "[6]": {"target": "T3, ELK4 (Homo sapiens, UniProt P28324-2 1-405)", "T3 sequence": "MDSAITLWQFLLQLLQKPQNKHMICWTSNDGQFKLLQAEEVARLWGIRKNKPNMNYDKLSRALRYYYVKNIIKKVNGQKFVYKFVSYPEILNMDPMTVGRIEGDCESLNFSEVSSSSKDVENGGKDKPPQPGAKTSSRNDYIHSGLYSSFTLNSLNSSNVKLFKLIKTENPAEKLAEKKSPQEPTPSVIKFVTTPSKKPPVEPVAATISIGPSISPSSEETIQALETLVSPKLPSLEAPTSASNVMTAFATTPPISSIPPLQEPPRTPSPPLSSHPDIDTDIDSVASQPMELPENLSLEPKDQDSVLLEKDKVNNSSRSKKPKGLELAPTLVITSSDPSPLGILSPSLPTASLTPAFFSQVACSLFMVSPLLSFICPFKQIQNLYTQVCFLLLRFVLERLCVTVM", "settings": "protein: recombinant; tags: N-terminal GST; dsDNA, one strand shown", "summary_of_the_method": "as §1"}, "[7]": {"target": "T4, ETV2 (Homo sapiens, UniProt O00321 1-342)", "T4 sequence": "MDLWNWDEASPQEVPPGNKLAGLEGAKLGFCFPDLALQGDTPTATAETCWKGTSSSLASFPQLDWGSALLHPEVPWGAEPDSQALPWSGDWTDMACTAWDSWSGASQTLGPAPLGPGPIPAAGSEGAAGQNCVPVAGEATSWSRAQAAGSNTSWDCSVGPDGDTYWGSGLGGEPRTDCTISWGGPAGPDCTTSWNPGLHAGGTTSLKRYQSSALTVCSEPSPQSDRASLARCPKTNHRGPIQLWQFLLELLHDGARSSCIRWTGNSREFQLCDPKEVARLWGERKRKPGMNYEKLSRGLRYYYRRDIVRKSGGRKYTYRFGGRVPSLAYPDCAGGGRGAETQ", "settings": "protein: recombinant; tags: N-terminal GST; dsDNA, one strand shown", "summary_of_the_method": "as §1"}, "[8]": {"target": "T5, ELF3 (Homo sapiens, UniProt P78545 1-371)", "T5 sequence": "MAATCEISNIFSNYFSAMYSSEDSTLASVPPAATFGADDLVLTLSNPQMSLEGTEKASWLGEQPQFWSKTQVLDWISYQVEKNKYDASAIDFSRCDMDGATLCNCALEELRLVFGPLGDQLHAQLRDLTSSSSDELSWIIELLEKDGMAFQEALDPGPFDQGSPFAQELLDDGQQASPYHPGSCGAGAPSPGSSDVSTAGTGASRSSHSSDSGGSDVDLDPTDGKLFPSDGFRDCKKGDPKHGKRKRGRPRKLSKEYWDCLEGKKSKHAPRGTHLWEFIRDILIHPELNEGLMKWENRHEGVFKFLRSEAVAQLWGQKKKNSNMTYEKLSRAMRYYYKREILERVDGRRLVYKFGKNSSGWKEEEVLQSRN", "settings": "protein: recombinant; tags: N-terminal GST; dsDNA, one strand shown", "summary_of_the_method": "as §1"}, "[9]": {"target": "CRX (Homo sapiens, UniProt O43186 1-299)", "sequence (O43186 whole entry)": "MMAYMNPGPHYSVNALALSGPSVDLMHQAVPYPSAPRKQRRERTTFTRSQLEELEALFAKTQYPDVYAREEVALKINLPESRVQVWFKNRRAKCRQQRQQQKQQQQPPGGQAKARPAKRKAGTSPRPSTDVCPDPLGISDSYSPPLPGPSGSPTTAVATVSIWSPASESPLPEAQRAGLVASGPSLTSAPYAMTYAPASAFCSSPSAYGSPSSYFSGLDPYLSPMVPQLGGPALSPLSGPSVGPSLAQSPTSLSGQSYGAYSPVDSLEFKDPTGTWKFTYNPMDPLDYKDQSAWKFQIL", "settings": "protein: recombinant; tags: N-terminal GST; dsDNA, one strand shown", "summary_of_the_method": "as §1"}, "[10]": {"target": "ETV1 (Homo sapiens, UniProt P50549 1-477)", "sequence (P50549 whole entry)": "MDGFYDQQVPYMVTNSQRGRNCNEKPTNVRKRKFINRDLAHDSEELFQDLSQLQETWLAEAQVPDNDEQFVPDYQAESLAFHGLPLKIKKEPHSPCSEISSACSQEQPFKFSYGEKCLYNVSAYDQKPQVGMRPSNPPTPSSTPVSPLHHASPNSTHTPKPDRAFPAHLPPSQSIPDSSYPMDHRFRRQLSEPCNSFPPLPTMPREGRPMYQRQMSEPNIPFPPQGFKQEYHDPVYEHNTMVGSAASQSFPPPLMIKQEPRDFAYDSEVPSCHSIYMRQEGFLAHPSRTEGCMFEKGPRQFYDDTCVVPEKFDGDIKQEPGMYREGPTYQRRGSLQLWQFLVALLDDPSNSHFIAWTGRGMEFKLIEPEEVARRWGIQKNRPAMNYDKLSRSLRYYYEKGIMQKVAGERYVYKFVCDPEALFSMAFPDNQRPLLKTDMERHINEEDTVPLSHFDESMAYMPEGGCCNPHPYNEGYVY", "settings": "protein: recombinant; tags: N-terminal GST; dsDNA, one strand shown", "summary_of_the_method": "as §1"}}, "data": [{"sequence": "ATCTTG", "values": [{"measurement": "binding signal", "setting": "[1]", "value": "1.33 fold enrichment (6-mer frequency, TF over GST control)"}, {"measurement": "binding signal", "setting": "[2]", "value": "1.2 fold enrichment (6-mer frequency, TF over GST control)"}, {"measurement": "binding signal", "setting": "[3]", "value": "1.43 fold enrichment (6-mer frequency, TF over GST control)"}, {"measurement": "binding signal", "setting": "[4]", "value": "1.39 fold enrichment (6-mer frequency, TF over GST control)"}, {"measurement": "binding signal", "setting": "[5]", "value": "1.33 fold enrichment (6-mer frequency, TF over GST control)"}, {"measurement": "binding signal", "setting": "[6]", "value": "1.39 fold enrichment (6-mer frequency, TF over GST control)"}, {"measurement": "binding signal", "setting": "[7]", "value": "1.35 fold enrichment (6-mer frequency, TF over GST control)"}, {"measurement": "binding signal", "setting": "[8]", "value": "1.5 fold enrichment (6-mer frequency, TF over GST control)"}, {"measurement": "binding signal", "setting": "[9]", "value": "1.54 fold enrichment (6-mer frequency, TF over GST control)"}, {"measurement": "binding signal", "setting": "[10]", "value": "1.25 fold enrichment (6-mer frequency, TF over GST control)"}]}]}
